# High-throughput results: PubChem BioAssay, National Center for Advancing Translational Sciences (NCATS)
# CBFb-RUNX1 inh: qHTS Assay for Compounds Blocking the Interaction Between CBF-beta and RUNX1 for the Treatment of Acute Myeloid Leukemia; Runt-related transcription factor 1 (Homo sapiens) + Core-binding factor subunit beta …; AlphaScreen CBFb-His/RUNX1-biotin binding, biochemical; Potency, µM (doses to about 59.8 µM), for inactives: at the top dose activity, negative = inhibition, most hits filed as inhibitors; 230,000 tested, under 10 active; AID 1477, 2009; further: % of control where 0% means no effect
# Target sequence (Q01196 whole entry, looked up): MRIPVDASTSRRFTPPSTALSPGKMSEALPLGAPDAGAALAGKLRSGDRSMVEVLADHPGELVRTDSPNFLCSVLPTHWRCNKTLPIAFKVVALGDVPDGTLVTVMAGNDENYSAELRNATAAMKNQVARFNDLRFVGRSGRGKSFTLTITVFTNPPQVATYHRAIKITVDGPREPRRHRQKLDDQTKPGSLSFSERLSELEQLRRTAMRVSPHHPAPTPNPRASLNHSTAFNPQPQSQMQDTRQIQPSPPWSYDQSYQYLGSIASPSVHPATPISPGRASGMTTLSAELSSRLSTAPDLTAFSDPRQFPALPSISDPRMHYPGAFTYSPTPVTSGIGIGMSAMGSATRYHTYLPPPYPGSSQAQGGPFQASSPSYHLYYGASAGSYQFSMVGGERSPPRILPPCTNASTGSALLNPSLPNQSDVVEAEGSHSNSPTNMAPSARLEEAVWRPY
# Target sequence (Q13951 whole entry, looked up): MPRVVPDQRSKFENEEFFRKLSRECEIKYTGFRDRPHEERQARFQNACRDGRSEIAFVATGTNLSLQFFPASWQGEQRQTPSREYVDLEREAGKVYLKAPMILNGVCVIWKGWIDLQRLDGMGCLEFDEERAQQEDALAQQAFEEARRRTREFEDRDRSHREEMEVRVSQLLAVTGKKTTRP
#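 AlphaScreen binding: CBFb-His and RUNX1-biotin (30 nM each) preincubated 20 min, compound added for 15 min, then nickel and streptavidin beads for 90 min, all at room temperature. Disruption of the interaction by any mechanism counts as activity.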
# PLK1 PBD inh: qHTS for Inhibitors of PLK1-PDB (polo-like kinase 1 - polo-box domain): Primary Screen; Serine/threonine-protein kinase PLK1 (Homo sapiens), P53350; Plk1 PBD binding of FITC phosphopeptide, fluorescence polarization; Potency, µM, without a hit: max response, negative = inhibition, most hits filed as inhibitors; 360,000 compounds, 2.8% hits; AID 720504, 2013; further: potency means the concentration at half of the fitted maximal effect; series mostly up to about 57 µM; on the % scale 0 is the no-effect control and ±100 the full control effect; nearly all actives have a fitted effect of over 65% in size
# VDR inhibitor: Inhibitors of the vitamin D receptor (VDR): qHTS | VDR-SRC2-3 peptide fluorescence polarization, 2 h | Potency, µM, inactives show max response, negative = inhibition, hits mostly inhibitors | 400,000 compounds, 0.93% hits | AID 504847, 2011; further: potency means the concentration at half of the fitted maximal effect; on the % scale 0 is the no-effect control and ±100 the full control effect
#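 Fluorescence polarization assay of small-molecule disruption of VDR binding to coregulator peptide SRC2-3. Compounds and controls pin-transferred, then read after 2 h incubation at ambient room temperature.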
# hERG WT inh: qHTS for Inhibitors of KCHN2 3.1: Wildtype qHTS; activity change, % at 1.84 µM; Voltage-gated inwardly rectifying potassium channel KCNH2 (Homo sapiens), Q12809; 340,000 compounds, 0.37% hits; U2OS, BacMam KCNH2, thallium flux FluxOr; active compounds read low;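 active means maximum activity change below -70%; inconclusive means maximum activity change between -70% and -50%; inactive means maximum activity change above -50%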; further: on the % scale 0 is the no-effect control and ±100 the full control effect
#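 U2OS cells transduced with wild-type KCNH2 virus are loaded with FluxOr dye for 45 min, and thallium flux is measured in kinetic reads before and after stimulation buffer. Rate constants are normalized to DMSO controls.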
# KCNH2 3.1 block: qHTS for Inhibitors of KCHN2 3.1: Mutant qHTS. U2OS KCNH2 3.1, thallium flux FluxOr; active compounds read low. 340,000 compounds, 0.95% hits. AID 720553, 2013. Potassium voltage-gated channel subfamily H member 2, brain isoform KCNH2 3.1 (human). activity change, % (tested at about 1.8 µM);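 active means maximum activity change below -70%; inconclusive means maximum activity change from -70% to -50%; inactive means maximum activity change above -50%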;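 further: thallium influx rate constant from kinetic fluorescence after stimulation buffer; on the % scale 0 is the no-effect control and ±100 the full control effect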
#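 We transduce U2OS cells with the mutant 3.1 virus, culture them overnight, load FluxOr with Red40 quencher for 45 min, then add stimulation buffer and read kinetically for 2 min to derive a normalized rate constant.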
# MBNL1 CUG block: qHTS Assay for Inhibitors of MBNL1-poly(CUG) RNA binding; Potency, µM (top dose mostly 57.5 µM), for inactives: top-dose activity change, negative = inhibition, usual class: inhibitors; TR-FRET MBNL1-His/biotin-(CUG)12 binding, 665/545 ratio; 280,000 compounds, 0.036% hits; active means well fitted inhibition curve with a large enough effect in the signal ratio, with a control signal flat, not every such curve was filed as active; inconclusive means small, poorly fitted or top-dose-only effect, or effect the other way, or a change in a side signal; inactive means no such curve, though single readings can be large or run the other way; the % refers to the signal ratio; further: potency means the concentration at half of the fitted maximal effect; on the % scale 0 is the no-effect control and ±100 the full control effect
#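 Inhibition of protein-RNA binding appears as loss of TR-FRET between terbium anti-His antibody on MBNL1-His and streptavidin-XL665 on biotin-(CUG)12. Activity is normalized to buffer-only and uninhibited-complex controls.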
# Active calls of the source: *; ? = inconclusive; · = not tested or not shown; [ ] = another dose, or the depositor's remark. Only some compounds are listed: those with a hit (about 3.8% of all), similar ones and a draw of the others. Unless noted, the call rests on the fitted dose curve; in most records, active means well fitted curve in the direction sought with a large enough effect; inconclusive means small, poorly fitted or top-dose-only effect, or another doubt; inactive means no such curve, though single readings can be large; an effect the other way counts as inactive or inconclusive.
SMILES,CBFb-RUNX1 inh,PLK1 PBD inh,VDR inhibitor,hERG WT inh,KCNH2 3.1 block,MBNL1 CUG block
CCCCC(CC)CNC(=O)c1ccc(Cn2c(=O)[nH]c3cc(OC)c(OC)cc3c2=O)cc1 (stereo unspecified),·,·,-14%,·,·,·
O=C(NNS(=O)(=O)c1ccccc1[N+](=O)[O-])c1ccc(O)cc1,2%,24µM*,-4%,1,-12,?
CO[C@@H]1[C@@H](OC2OC(C)C(OC3CC(C)(O)C(OC(=O)CC(C)C)C(C)O3)C(N(C)C)C2O)[C@@H](CC=O)C[C@@H](C)C(=O)/C=C\C2O[C@H]2C[C@@H](C)OC(=O)C[C@H]1OC(C)=O (stereo partly specified),·,·,-14%,·,·,·
Cc1ccc(C2CC(c3ccco3)n3ncnc3N2)cc1 (stereo unspecified),0%,?,-13%,-6,0,-9%
C[C@H](O)[C@@H]1C(=O)N2CCc3c([nH]c4ccccc34)[C@@H]2C[C@@H]1N(C)C(=O)NC1CCCCC1,·,-28%,·,-114*,-14,·
CCOC(=O)c1cc(C#N)c(Oc2ccccc2OC)nc1-c1ccccc1,27%,0%,-2%,18,-25,-5%
COc1ccc(C(=O)N/C(=C\c2cn(C)c3ccccc23)C(=O)N2CCN(C)CC2)cc1OC,·,27µM*,?,-4,10,11%
CCOc1ccc(CN(C)C(=O)c2ccc3ccccc3n2)cc1,·,-1%,-2%,12,6,4%
Cc1ccc(NC2CCCN(C(=O)c3ccc4nccnc4c3)C2)cc1C (stereo unspecified),·,-5%,-3%,6,·,5%
COc1cc(/C=C2\C(=O)N(c3cccc(C(=O)O)c3)N=C2C)ccc1OCc1ccccc1,·,1.1µM*,·,-2,-4,·
COc1ccc(CNC(=O)C(C)n2nc(C)c3c(C)n(-c4ccc(C)cc4)nc3c2=O)cc1 (stereo unspecified),·,21µM*,?,2,9,-3%
Cc1cccc(OC(=O)n2c(=S)oc3cc(Cl)ccc32)c1,-3%,30µM*,5%,-8,-17,-14%
NC(=O)CC(O)c1cccc(Cl)c1 (stereo unspecified),4%,27µM*,-10%,-4,11,1%
O=C(NNC(=O)c1ccccc1O)c1ccc(S(=O)(=O)Nc2ccccc2)cc1,·,1%,0%,-88*,5,·
Cc1cccc(N2C(S)=C(C#N)C(=O)NC2c2cccs2)c1 (stereo unspecified),-1%,?,50µM*,9,-7,12%
Cc1ccccc1-c1nc(CS(=O)(=O)CC(=O)NCc2cccc(Cl)c2)c(C)o1,·,·,16%,·,·,·
NC(=O)CSc1nnnn1-c1cccc(Cl)c1,-1%,5%,-15%,-1,-7,?
O=c1[nH]c(=O)c2nc3c4ccccc4c4ccccc4c3nc2[nH]1,12%,21µM*,-24%,-2,-11,49%
COC(=O)CN1CCC(=O)c2ccccc2S1(=O)=O,5%,·,-21%,·,·,·
CCN1CCN(c2cc(C)c3cc(NC(=O)/C=C/c4ccc(OCCC(C)C)cc4)ccc3n2)CC1,·,·,5%,·,·,·
COC(=O)CSc1nnc(-c2ccccc2OC)n1-c1ccc(C)cc1,4%,27µM*,-7%,-5,4,-9%
CSc1cccc(NC(=O)c2cnn(-c3ccc(F)cc3)c2-n2cccc2)c1,·,·,6%,·,·,·
Cc1ccc(C(=O)OCC(=O)NC(=O)c2cccn2C)cc1,1%,-6%,-2%,-6,-16,-12%
COc1ccc(NC(=O)C(=O)NCCCn2ccnc2)cc1,2%,-8%,-5%,-9,-1,-1%
CCCC(=O)N1CCN(c2nc3ccc(F)cc3s2)CC1,·,·,8%,·,·,·
CC(=O)c1cc(CN2CCN(CCC(C)C)C(CCO)C2)cs1 (stereo unspecified),16%,21µM*,?,3,-15,-6%
